PubChem BioAssay AID1159580 (chemical genetic matrix, 2015)
Several values for one entry are separate records, joined by “and”; a condition that tells them apart may be missing. Equal values may be shown once. Out of some 5,500 compounds screened, about 2,000 (36%) were called active. Inconclusive results (about 18%) are left out. Rule as the data show it: active = normalized growth mostly below about 0.91 (no sharp cut-off); inconclusive = no clear call, values can overlap the other calls; inactive = mostly above about 0.92. This is one part of the list.

Experiment: chemical genetic growth profiling, strain panel (AID 1159580);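 also: tested at 20 µM; growth read once vehicle control cultures reached saturation at 30 °C; 1 = growth at the plate median or of vehicle wells; lower values mean less growth of the strain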
Details: S. cerevisiae deletion strains, growth OD

Measured: normalized growth

Cc1c(C(N)=O)cc([N+](=O)[O-])cc1[N+](=O)[O-]
inactive: locus YAL021C, strain ccr4, active compounds read low 0.995 | locus YAL026C, strain drs2, active compounds read low 1.04 | locus YAL030W, strain snc1, active compounds read low 1.01 | locus YBL061C, strain skt5, active compounds read low 1.02 | locus YBR009C, strain hhf1, active compounds read low 1.08 | locus YBR021W, strain FUR4, active compounds read low 0.969 | locus YBR023C, strain chs3, active compounds read low 1.03 | locus YBR171W, strain sec66, active compounds read low 1.01 | locus YBR229C, strain ROT2, active compounds read low 0.986 | locus YBR231C, strain swc5, active compounds read low 0.996 | locus YBR279W, strain paf1, active compounds read low 1.02 | locus YCL011C, strain gbp2, active compounds read low 1.03 | locus YCL016C, strain dcc1, active compounds read low 1.04 | locus YCL029C, strain bik1, active compounds read low 0.977 | locus YCL061C, strain MRC1, active compounds read low 1.03 | locus YCL069W, strain vba3, active compounds read low 1.02 | locus YCR088W, strain abp1, active compounds read low 1.01 | locus YDL005C, strain med2, active compounds read low 1.02 | locus YDL035C, strain GPR1, active compounds read low 0.994 | locus YDL040C, strain nat1, active compounds read low 1.02 | locus YDL074C, strain BRE1, active compounds read low 1.01 | locus YDL101C, strain DUN1, active compounds read low 0.99 | locus YDL134C, strain PPH21, active compounds read low 0.97 | locus YDL185W, strain tfp1, active compounds read low 0.967 | locus YDL192W, strain arf1, active compounds read low 0.966 | locus YDR001C, strain nth1, active compounds read low 1.01 | locus YDR069C, strain doa4, active compounds read low 0.997 | locus YDR101C, strain arx1, active compounds read low 1 | locus YDR137W, strain rgp1, active compounds read low 1.04 | locus YDR150W, strain NUM1, active compounds read low 0.99 | locus YDR159W, strain sac3, active compounds read low 0.991 | locus YDR162C, strain NBP2, active compounds read low 0.994 | locus YDR195W, strain ref2 1.02 | locus YDR297W, strain sur2, active compounds read low 1.01 | locus YDR318W, strain mcm21, active compounds read low 0.983 | locus YDR334W, strain swr1, active compounds read low 1.02 | locus YDR335W, strain msn5, active compounds read low 1.03 | locus YDR388W, active compounds read low 0.982 | locus YDR392W, strain spt3, active compounds read low 1 | locus YDR502C, strain sam2, active compounds read low 1 | locus YEL003W, strain gim4, active compounds read low 1.03 | locus YEL037C, strain rad23, active compounds read low 1.02 | locus YEL061C, strain CIN8 (second series), active compounds read low 1.02 | locus YEL061C, strain CIN8, active compounds read low 0.99 | locus YER015W, strain faa2, active compounds read low 1.01 | locus YER016W, strain bim1, active compounds read low 1.01 | locus YER110C, active compounds read low 0.965 | locus YER111C, strain swi4, active compounds read low 1.02 | locus YER155C, strain BEM2 (second series), active compounds read low 0.978 | locus YER155C, strain BEM2, active compounds read low 0.987 | locus YER167W, strain BCK2, active compounds read low 0.99 | locus YFR010W, strain ubp6, active compounds read low 1.03 | locus YGL078C, strain dbp3, active compounds read low 0.98 | locus YGL086W, strain mad1, active compounds read low 0.994 | locus YGL167C, strain pmr1, active compounds read low 1.03 | locus YGL173C, strain kem1, active compounds read low 1.01 | locus YGL227W, strain vid30, active compounds read low 1.01 | locus YGL240W, strain doc1, active compounds read low 1 | locus YGL248W, strain PDE1, active compounds read low 1 | locus YGL253W, strain hxk2, active compounds read low 1.02 | locus YGR078C, strain PAC10, active compounds read low 1 | locus YGR135W, strain pre9, active compounds read low 0.977 | locus YGR252W, strain gcn5, active compounds read low 0.945 | locus YHR013C, strain ard1, active compounds read low 1.07 | locus YHR027C, strain rpn1, active compounds read low 1.02 | locus YHR030C, strain SLT2, active compounds read low 0.98 and 1.04 | locus YHR079C, strain IRE1 (second series), active compounds read low 0.984 | locus YHR079C, strain IRE1, active compounds read low 1.04 | locus YHR094C, strain hxt1, active compounds read low 0.977 | locus YHR129C, strain ARP1, active compounds read low 0.993 | locus YHR142W, strain chs7, active compounds read low 1.02 | locus YHR200W, strain rpn10, active compounds read low 0.98 | locus YIL066C, strain RNR3, active compounds read low 0.988 | locus YIL073C, strain SPO22, active compounds read low 0.95 | locus YIL125W, strain kgd1, active compounds read low 0.99 | locus YIR030C, strain dcg1, active compounds read low 0.984 | locus YJL092W, strain hpr5, active compounds read low 1.02 | locus YJL095W, strain BCK1 (second series), active compounds read low 1.04 | locus YJL095W, strain BCK1, active compounds read low 1.02 and 1.05 | locus YJL115W, strain asf1, active compounds read low 1.03 | locus YJL129C, strain trk1, active compounds read low 1.05 | locus YJL134W, strain LCB3, active compounds read low 0.991 | locus YJL154C, strain vps35, active compounds read low 1.01 | locus YJL164C, strain tpk1, active compounds read low 1.06 | locus YJL166W, strain qcr8, active compounds read low 1.02 | locus YJL168C, strain set2, active compounds read low 0.979 | locus YJL187C, strain SWE1 (second series), active compounds read low 0.999 | locus YJL187C, strain SWE1, active compounds read low 1.01 | locus YJR043C, strain POL32, active compounds read low 1.02
